Measured values from PubChem BioAssay (EPA / NIEHS).
Records with an inconclusive call do not appear. Calls of active or inactive are those of the source. How the source made its calls: active means hit-call score of the fitted dose curve at least 0.9, where 1 is the maximum; inconclusive means response in the unintended direction; inactive means score below 0.9.

Tests used:
[1] = TOX21_p53_BLA_p2_viability: Viability Assessment in the Tox21 HCT-116 p53 Agonism Beta-lactamase Assay, Phase 2 (AID 2283591);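 further: actives lower the ATP signal meaning cytotoxicity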
Outline: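 Cytotoxicity readout: CellTiter-Glo ATP luminescence, 30 min at room temperature, after the beta-lactamase read. Cells were HCT116 exposed 16 h at 37C to compounds pin-transferred at 217-fold dilution from DMSO stocks.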

[2] = target: Cellular tumor antigen p53 (Homo sapiens) (UniProt P04637); assay: TOX21_p53_BLA_p2_ratio: Tox21 HCT-116 p53 Agonism Beta-lactamase Assay, Ratio, Phase 2 (AID 2283592)
Cellular tumor antigen p53 (Homo sapiens), sequence (P04637 whole entry, looked up): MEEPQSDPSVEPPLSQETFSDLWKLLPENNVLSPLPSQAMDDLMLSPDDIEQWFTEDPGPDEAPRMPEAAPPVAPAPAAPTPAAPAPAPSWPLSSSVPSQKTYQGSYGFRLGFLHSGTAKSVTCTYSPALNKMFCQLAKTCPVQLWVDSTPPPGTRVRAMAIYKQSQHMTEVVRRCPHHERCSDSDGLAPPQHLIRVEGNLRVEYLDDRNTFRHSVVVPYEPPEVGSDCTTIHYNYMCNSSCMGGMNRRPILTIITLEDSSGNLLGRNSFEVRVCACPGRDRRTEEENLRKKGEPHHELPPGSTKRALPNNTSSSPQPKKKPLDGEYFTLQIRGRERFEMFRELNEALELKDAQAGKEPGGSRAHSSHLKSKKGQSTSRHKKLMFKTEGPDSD
Outline: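 First, HCT116 reporter cells settle for 5 h at 37C. Next, DMSO compound solutions are pinned in (217-fold dilution) and left 16 h. Finally, CCF4-AM substrate is loaded 2 h at room temperature and the 460/530 nm ratio read.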

[3] = target: Cellular tumor antigen p53 (Homo sapiens) (UniProt P04637); assay: TOX21_p53_BLA_p3_ratio: Tox21 HCT-116 p53 Agonism Beta-lactamase Assay, Ratio, Phase 3 (AID 2283596)
Outline: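 Cells were seeded at 4000/well, rested 5 h at 37C, then dosed with DMSO compound solutions (217-fold dilution) for 16 h. CCF4-AM substrate was loaded for 2 h at room temperature, and the 460/530 nm emission ratio was fitted for gain of signal versus DMSO.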

[4] = TOX21_p53_BLA_p5_viability: Viability Assessment in the Tox21 HCT-116 p53 Agonism Beta-lactamase Assay, Phase 5 (AID 2283600)
Outline: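 Decreased CellTiter-Glo luminescence denotes lost viability. Exposure: 16 h at 37C, 5% CO2, with compounds from DMSO stocks diluted 217-fold in wells of 4000 cells.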

[5] = target: Cellular tumor antigen p53 (Homo sapiens) (UniProt P04637); assay: TOX21_p53_BLA_p4_ratio: Tox21 HCT-116 p53 Agonism Beta-lactamase Assay, Ratio, Phase 4 (AID 2283601)
Outline: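 Signal is the blue/green (460nm/530nm) ratio of cleaved versus uncleaved CCF4-AM substrate, read after 2 h substrate loading. Cells were HCT116 carrying the p53-responsive beta-lactamase reporter, dosed 16 h at 37C, 5% CO2; CellTiter-Glo measured in parallel.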

[6] = TOX21_p53_BLA_p4_viability: Viability Assessment in the Tox21 HCT-116 p53 Agonism Beta-lactamase Assay, Phase 4 (AID 2283597);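 further: hits lower the luminescence signal meaning cytotoxicity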
Outline: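 4000 HCT116 cells per well; 5 h attachment; compounds from DMSO, 217-fold dilution; 16 h at 37C. Then CCF4-AM, 2 h RT, followed by CellTiter-Glo, 30 min RT, luminescence. Decrease = cytotoxicity.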

[7] = target: Cellular tumor antigen p53 (Homo sapiens) (UniProt P04637); assay: TOX21_p53_BLA_p5_ratio: Tox21 HCT-116 p53 Agonism Beta-lactamase Assay, Ratio, Phase 5 (AID 2283599)
Outline: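 Beta-lactamase reporter ratio (blue 460 nm over green 530 nm, 405 nm excitation) after 2 h CCF4-AM loading, in HCT-116 cells exposed 16 h at 37 C to compounds pinned at 217-fold dilution. Increases relative to DMSO baseline scored.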

Measured: outcome

CN(C)CCn1nnnc1SCC1=C(C(=O)O)N2C(=O)[C@@H](NC(=O)Cc3csc(N)n3)[C@H]2SC1
inactive: [1] | [2] | [3] | [4] | [5]

O=C(Cl)c1ccccc1[N+](=O)[O-]
inactive: [1] | [2] | [3] | [4]

COc1ccc(C)cc1
inactive: [1] | [2] | [3] | [4] | [5]

CCC(C)O (stereo not drawn)
inactive: [1] | [2] | [3] | [4]

OCCN1CCN(CC/C=C2/c3ccccc3Sc3ccc(Cl)cc32)CC1
inactive: [1] | [2] | [6]

CO/N=C(\C(=O)N[C@@H]1C(=O)N2C(C(=O)[O-])=C(C[n+]3cccc4c3CCC4)CS[C@H]12)c1csc(N)n1
inactive: [1] | [2] | [3] | [4] | [5]

CC[N+](CC)(CC)CCC(O)(c1ccccc1)C1CCCCC1 (stereo not drawn)
inactive: [1] | [2] | [3] | [4] | [5]

Nc1ncnc(Nc2ccccc2)n1
inactive: [1] | [2] | [3] | [5]

Cc1cc2c(OCC(CNC(C)(C)C)OC(=O)c3ccccc3)cccc2[nH]1 (stereo not drawn)
inactive: [1] | [2] | [3] | [4]

O=[N+]([O-])c1cccc(S(=O)(=O)NCCNS(=O)(=O)c2cccc([N+](=O)[O-])c2)c1
inactive: [1] | [2] | [3] | [4] | [5]

CCCc1ncc(C[n+]2ccccc2C)c(N)n1
inactive: [1] | [2] | [6] | [4] | [5]

Cc1ccc(N=Nc2c(O)c(C(=O)O)cc3ccccc23)c(S(=O)(=O)O)c1
inactive: [1] | [2] | [6] | [7] | [5]

CC[C@H]1NC(=O)[C@@H](NC(=O)c2ncccc2O)[C@@H](C)OC(=O)[C@H](c2ccccc2)NC(=O)[C@@H]2CC(=O)CCN2C(=O)[C@H](Cc2ccccc2)N(C)C(=O)[C@@H]2CCCN2C1=O
inactive: [1] | [2] | [6] | [7] | [4]

Nc1ccccn1
inactive: [1] | [2] | [6] | [7] | [4] | [5]

C[C@@H]1O[C@@H](O[C@@H]2[C@@H](O)[C@H](OCCc3ccc(O)c(O)c3)O[C@H](CO[C@@H]3O[C@H](CO)[C@@H](O)[C@H](O)[C@H]3O)[C@H]2OC(=O)/C=C/c2ccc(O)c(O)c2)[C@H](O)[C@H](O)[C@H]1O
inactive: [1] | [2] | [6] | [4]

COC(=O)C1=C(C)NC(C)=C(C(=O)O[C@@H]2CCCN(Cc3ccccc3)C2)[C@@H]1c1cccc([N+](=O)[O-])c1
inactive: [1] | [2] | [6] | [7] | [4] | [5]

CCc1cn([C@H]2C[C@H](O)[C@@H](CO)O2)c(=O)[nH]c1=O
inactive: [1] | [2] | [6] | [7] | [4] | [5]

CN1CCN(CCCN2c3ccccc3Sc3ccc(S(=O)(=O)N(C)C)cc32)CC1
inactive: [1] | [2] | [6] | [7] | [4] | [5]

NC(=S)NC(N)=S
inactive: [1] | [2] | [6] | [4] | [5]

CC(=O)c1cc(C)oc1C
inactive: [1] | [2] | [6] | [4] | [5]

CC(O)CN(C)C (stereo not drawn)
inactive: [1] | [2] | [6] | [7] | [5]

CCCC(C)CC (stereo not drawn)
inactive: [1] | [2] | [6] | [4]

CC1c2ccccc2CN1NC(=O)c1ccc(Cl)c(S(N)(=O)=O)c1 (stereo not drawn)
inactive: [1] | [2] | [6] | [7] | [4] | [5]

COc1cc(-c2ccc(N=C=O)c(OC)c2)ccc1N=C=O
inactive: [1] | [2] | [6] | [7] | [5]

CCC(=O)Nc1cccc(N)c1
inactive: [1] | [2] | [6] | [4]

O=C=Nc1ccc(Cl)c(Cl)c1
inactive: [1] | [2] | [6] | [7] | [4] | [5]

CCN1CCC[C@H]1CNC(=O)c1c(O)c(Cl)cc(Cl)c1OC
inactive: [1] | [2] | [6] | [7] | [4]

c1ccc(CCNc2nc(-c3ccccc3)cs2)cc1
inactive: [1] | [2] | [6] | [7] | [4]

CCCC(C)C(=O)O (stereo not drawn)
inactive: [1] | [2] | [6] | [7] | [4]

COc1nc(N)nc2nc[nH]c12
inactive: [1] | [2] | [6] | [4]

CCC(C)=NO[Si](C)(ON=C(C)CC)ON=C(C)CC
inactive: [1] | [2] | [6] | [7] | [4] | [5]

CC(COc1ccc(C(C)(C)C)cc1)OS(=O)OCCCl (stereo not drawn)
inactive: [1] | [2] | [6] | [7] | [4] | [5]
